Only some compounds are listed: those with a hit (about 19% of all), similar ones and a draw of the others.
TGFb inhibitor – inhibitors of TGF-b signaling. AID 588855. actives 1.2% (n = 410,000). Potency, µM (series often up to 46.1 µM), for inactives: at the top dose activity, negative = inhibition, actives largely listed as inhibitors. HepG2 CAGA-GFP TGF-b/SMAD3 reporter, GFP fluorescence, 18 h; TGF-beta stimulated, 500 pg/mL final; further: potency means the concentration at half of the fitted maximal effect; on the % scale 0 is the no-effect control and ±100 the full control effect; nearly all actives have a fitted effect of over 65% in size
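HEPG2 CAGA-GFP reporter cells (1000/well, DMEM with 1% FBS) received compounds, then recombinant TGF-beta at 500 pg/mL final for 18 hours at 37 degrees C. Per-cell GFP summed per well was normalised to unstimulated and stimulated DMSO controls before curve fitting.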
S-ASM inh – inhibitors of human secretory acid sphingomyelinase. actives 0.006% (n = 340,000). P17405. placental ASM, HMU-PC fluorogenic substrate, 60 min. Potency, µM (highest dose often 57.5 µM), inactives show at the highest dose activity change, negative = inhibition, most hits filed as inhibitors. AID 504937; further: potency means the concentration at half of the fitted maximal effect
Target sequence (P17405 47-631 limits assumed): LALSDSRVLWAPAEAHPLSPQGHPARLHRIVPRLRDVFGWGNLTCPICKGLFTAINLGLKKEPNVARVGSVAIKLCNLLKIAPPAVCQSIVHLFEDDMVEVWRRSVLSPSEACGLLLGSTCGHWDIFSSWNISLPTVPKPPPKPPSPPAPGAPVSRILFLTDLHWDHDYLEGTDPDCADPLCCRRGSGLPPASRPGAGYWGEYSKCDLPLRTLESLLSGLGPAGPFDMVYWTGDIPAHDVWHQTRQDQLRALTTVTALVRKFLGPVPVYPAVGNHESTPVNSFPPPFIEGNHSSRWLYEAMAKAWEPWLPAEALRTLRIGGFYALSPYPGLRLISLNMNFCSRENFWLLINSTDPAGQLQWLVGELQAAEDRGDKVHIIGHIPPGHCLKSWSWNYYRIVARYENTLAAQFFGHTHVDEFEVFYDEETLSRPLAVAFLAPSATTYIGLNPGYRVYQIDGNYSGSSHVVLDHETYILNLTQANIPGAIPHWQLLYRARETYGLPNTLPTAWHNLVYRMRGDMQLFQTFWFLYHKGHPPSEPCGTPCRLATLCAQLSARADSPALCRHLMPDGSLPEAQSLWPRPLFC
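Human placenta-derived ASM preincubated with compound 10 min at room temperature, then reacted with 9 uM (final) fluorogenic HMU-PC substrate for 60 min at 37 C. Stop solution raises pH to 10; fluorescence read at Ex 386/Em 447 nm.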
DT40 TDP1 no CPT – qHTS for Inhibitors of human tyrosyl-DNA phosphodiesterase 1 (TDP1): qHTS in cells in absence of CPT; DT40 Tdp1-/- hTDP1 cells, no CPT, ATP luminescence, 48 h; Potency, µM (doses to about 46.2 µM), for the others: at the top dose activity change, negative = growth inhibition, most hits filed as inhibitors; actives 15% (n = 420,000); AID 686978, 2013; further: potency means the concentration at half of the fitted maximal effect; on the % scale 0 is the no-effect control and ±100 the full control effect; nearly all actives have a fitted effect of over 55% in size
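Chicken DT40 Tdp1-/- cells stably complemented with human TDP1 were seeded at 400 cells/well with DMSO in place of 20 nM camptothecin. After compound pinning, cells grew at least 48 hr at 37 °C; viability read by CellTiter-Glo luminescence.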
DT40 TDP1 CPT – DT40-hTDP1 cell growth loss with CPT. chicken DT40 Tdp1-/-;hTDP1 cells + 20 nM CPT, ATP luminescence, 48 h. Potency, µM (series often up to 46.2 µM), for inactives: at the top dose activity change, negative = growth inhibition, actives largely listed as inhibitors. actives 12% (n = 420,000). AID 686979; further: potency means the concentration at half of the fitted maximal effect; on the % scale 0 is the no-effect control and ±100 the full control effect; nearly all actives have a fitted effect of over 55% in size
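Chicken DT40 Tdp1-/- cells complemented with human TDP1, 400 cells/well, exposed to compounds plus 20 nM camptothecin for at least 48 h at 37 C; viability read as ATP content by CellTiter-Glo luminescence.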
IL1B secr inh – inflammasome signaling inhibition, IL-1 beta readout. THP-1 LPS/ATP IL-1B secretion, AlphaLISA, 16 h; stronger effect = lower value. activity change, % at 57.5 µM. actives 4.7% (n = 360,000). AID 743279; in the data active means activity change below about -50%; inconclusive means mostly about -30% to -49%; further: on the % scale 0 is the no-effect control and ±100 the full control effect
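Secreted IL-1B measured by AlphaLISA bead assay after 16 h compound exposure of THP-1 cells; compounds (final up to 57.5 uM) added 1 h before LPS (250 ng/mL) and ATP (1.25 mM) stimulation; lower signal means less secretion.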
HepG2 tox – counter-screen for TGF-b inhibitors: cytotoxicity in HepG2 cells; actives 0.76% (n = 410,000); HepG2 CAGA-GFP viability, ATP luminescence, 18 h; Potency, µM (doses to about 46.1 µM), for inactives: top-dose activity change, negative = cytotoxicity, most hits filed as cytotoxic; further: potency means the concentration at half of the fitted maximal effect
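HepG2 CAGA-GFP cells (1000/well, DMEM with 1% FBS) received compound, then TGF-beta at 500 pg/mL final, and were incubated 18 hours at 37 degrees C. Viability was read by CellTiter-Glo luminescence. Media-only wells were set as complete cell-killing and DMSO as no toxicity.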
* marks the source's active call; other numbers are inactive results; i = inactive; ? = inconclusive; . = not tested or not shown; [ ] = dose if it differs, or a comment. Unless noted, the call rests on the fitted dose curve; in most records, active means well fitted curve in the direction sought with a large enough effect; inconclusive means small, poorly fitted or top-dose-only effect, or another doubt; inactive means no such curve, though single readings can be large; an effect the other way counts as inactive or inconclusive.

SMILES | TGFb inhibitor | S-ASM inh | DT40 TDP1 no CPT | DT40 TDP1 CPT | IL1B secr inh | HepG2 tox
O=C(COc1ccc(-n2cnnn2)cc1)Nc1cc(Cl)cc(Cl)c1 | -20% | -2% | ? | -22% | 1 | -33%
CC(=O)c1ccc(N2CCN(C(=O)c3cc(S(=O)(=O)N4CCOCC4)ccc3C)CC2)cc1 | -14% | 2% | -27% | -21% | 4 | -1%
CC(C)CC(OC(=O)c1nsc(Cl)c1Cl)C(=O)NC1CCCC1 (stereo unspecified) | -25% | -2% | 2% | 1% | 0 | 3%
CCCOc1ccc(C(=O)NNC(=S)NC(=O)c2cccs2)cc1 | 6% | -8% | 18µM* | 23µM* | 55 | 1%
COCCn1cc(C(=S)N2CCCCC2)c2ccccc21 | 0% | 0% | ? | 0% | -19 | 0%
COc1cc(C(CCN2CCCC2)c2c(OC)cc(OC)c3c(C)cc(=O)oc23)cc(OC)c1OC (stereo unspecified) | 3% | 0% | 23µM* | 13µM* | 7 | -1%
O=C(O)CCc1ncc(C(F)(F)F)cc1Cl | 4% | 6% | -4% | -8% | -1 | 2%
COc1ccc(NC(=O)CSc2cn(CCNC(=O)c3c(F)cccc3F)c3ccccc23)cc1 | ? | . | ? | ? | . | -17%
Cc1ccc([C@H]2C[C@@H](O)[C@H](n3cc(COC(=O)c4ccccc4)nn3)CN2C(=O)c2cccs2)cc1 | -3% | . | 26µM* | ? | 16 | -10%
CN(Cc1ccc(OC(F)F)cc1)C(=O)c1cccc(S(=O)(=O)N2CCN(c3ccccc3)CC2)c1 | -32% | -5% | 2.9µM* | 15µM* | -62* | -14%
CCOC(=O)C1=NOC2(C1)C(=O)Nc1ccc(OC(F)(F)F)cc12 (stereo unspecified) | . | . | 16µM* | ? | -11 | .
CC(=O)c1ccc(N2CCN(C(=O)CCCCn3c(=O)[nH]c4ccccc4c3=O)CC2)cc1 | -6% | . | 16µM* | 13µM* | . | -15%
Cn1c(=O)c2c(nc(N/N=C/c3ccc(OC(=O)c4ccco4)cc3)n2Cc2ccccc2)n(C)c1=O | ? | ? | 8.2µM* | 12µM* | 32 | -9%
C=CCn1c(-c2cccnc2Cl)nc2ccccc21 | -4% | 7% | 5% | 1% | -12 | 21%
CC(C)CCNC(=O)c1cnn2c(C(F)(F)F)cc(-c3ccco3)nc12 | -21% | 66% | 32µM* | 11µM* | -2 | 0%
S=C(NCc1ccc2c(c1)OCO2)NC1CCN(Cc2ccccc2)CC1 | -6% | -2% | ? | ? | ? | -7%
O=C(Nc1cc(F)ccc1F)c1cnn2c(C(F)F)cc(-c3ccccc3)nc12 | 13% | . | -8% | -15% | . | -2%
CCC(C)NC(=O)c1cn(CC)c2cc(N3CCN(C(=O)c4ccco4)CC3)c(F)cc2c1=O (stereo unspecified) | -20% | -1% | 13µM* | 16µM* | 0 | -27%
O=C(N/N=C/c1cn(-c2ccccc2)nc1-c1cc2ccccc2o1)c1c[nH]c2ccccc12 | -16% | -9% | 4.6µM* | ? | -60* | -15%
CCOc1ccc(NC(=O)CSC2=Nc3ccccc3C3=NC(CCC(=O)NCc4ccco4)C(=O)N23)cc1 (stereo unspecified) | 26% | . | ? | ? | . | -1%
COc1ccc(C(=O)NCC(c2ccc3c(c2)OCO3)N2CCN(c3ccc(OC)cc3)CC2)cc1 (stereo unspecified) | 12% | -8% | 5.8µM* | 3.3µM* | -17 | -5%
CCN(CC)CCNC(=O)c1nn(-c2ccc(OC)c(Cl)c2)c(=O)c2c1c1ccccc1n2C | -10% | . | 3% | -3% | . | -13%
COc1ccc(CCNC(=O)C2CC=CCC2C(=O)O)cc1 (stereo unspecified) | -7% | 1% | 20% | -1% | 0 | 8%
O=C(c1ccc(NS(=O)(=O)c2ccc3c(c2)OCCO3)cc1)N1CCCCC1 | -24% | 1% | 21µM* | ? | ? | -16%
CCC(=O)Nc1ccc(N2CCCCC2)cc1 | 35% | 7% | -7% | ? | -11 | -25%
SMILES | TGFb inhibitor | S-ASM inh | DT40 TDP1 no CPT | DT40 TDP1 CPT | IL1B secr inh | HepG2 tox
COCCn1c(SCC(=O)Nc2cccnc2Cl)nc2ccccc2c1=O | 8% | 3% | -23% | -22% | 17 | -30%
Nc1cc2cccnc2cc1Cl | 38% | 35% | 3% | -14% | 5 | -1%
CC(C)c1ccc(NC(=O)CN2C(=O)COc3ccc(S(=O)(=O)N4CCCCC4)cc32)cc1 | -6% | . | 23µM* | ? | . | -13%
COc1ccc(OC)c(NC(=O)c2cc3cc4ccc(C)cc4nc3s2)c1 | 19% | . | ? | ? | . | 2%
Cc1ccnc(NC(=O)c2ccccc2NC(=O)c2ccccc2)c1 | 2% | -2% | -22% | -14% | 3 | -4%
NNc1nnnc2c1sc1nc(N3CCOCC3)c3c(c12)CCCC3 | -19% | -3% | ? | ? | 0 | -12%
Cc1nnsc1-c1onc(C)c1C(=O)Nc1cc(Cl)cc(Cl)c1 | 16µM* | -19% | -101% | ? | ? | -60%
CCN(CC)CCNc1ncnc2c1sc1nc(N3CCCC3)c3c(c12)CC(C)(C)OC3 | ? | -8% | ? | ? | -75* | -15%
COc1cc(C)c(S(=O)(=O)NCCCn2ccnc2)cc1C | -3% | 3% | 18µM* | 15µM* | 32 | -29%
CC(=O)C1=C(C)OC2(O)c3ccccc3C(=O)C12O (stereo unspecified) | -17% | -2% | 18µM* | ? | 12 | -5%
COCCNC(=O)c1ccc(CSc2nc3ccncc3n2Cc2ccccc2)cc1 | -2% | . | -24% | -3% | . | -2%
Cc1cccc(N(C)C(=O)CCNS(=O)(=O)c2ccc3c(c2)CCN3C(=O)C2CC2)c1 | -4% | . | 21µM* | 16µM* | . | -19%
Cc1nnc(NCc2cccc(Cl)c2)c2ccccc12 | -19% | 10% | ? | ? | -21 | -9%
COc1cccc(/C=N/NC(=O)c2[nH]c(C)c(C(=O)N/N=C/c3cccc(OC)c3O)c2C)c1O | ? | -2% | 3.3µM* | 5.2µM* | 50 | -46%
COc1ccc(CCNC(=O)c2ccc3c(c2)N(Cc2ccccc2F)C(=O)c2ccccc2S3=O)cc1OC (stereo unspecified) | -7% | . | 26µM* | 15µM* | . | -18%
CN(Cc1ccccc1)c1ncnc2c1nc1n2CCCC1 | ? | . | -2% | 10% | . | -2%
O=C(COc1ccccc1)NC1CCN(Cc2ccccc2)CC1 | -1% | 7% | -8% | -28% | 8 | -36%

Screening results (PubChem BioAssay)
